Rows were chosen to be rich in hits. Some 9.4% of all compounds tested hit in one or more screens of this group.
IMPase cell inh = qHTS Assay for Identifying the Cell-Membrane Permeable IMPase Inhibitors | Inositol monophosphatase 1 (Rattus norvegicus), P97697 | CHO-M1 cells, IP1 accumulation, HTRF TR-FRET ratio | inhibition (IP1 accumulation), % at 46.1 µM | 120,000 tested, under 10 active; active = well fitted curve in the direction sought with a large enough effect in the signal ratio, not every such curve was filed as active; inconclusive = small, poorly fitted or top-dose-only effect, or a change in a side signal; inactive = no such curve, though single readings can be large or run the other way; the % refers to the signal ratio;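 also: cells stimulated with carbachol in lithium chloride buffer; higher means more IMPase inhibition seen as more IP1 and lower FRET ratio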
Target sequence (P97697 whole entry, looked up): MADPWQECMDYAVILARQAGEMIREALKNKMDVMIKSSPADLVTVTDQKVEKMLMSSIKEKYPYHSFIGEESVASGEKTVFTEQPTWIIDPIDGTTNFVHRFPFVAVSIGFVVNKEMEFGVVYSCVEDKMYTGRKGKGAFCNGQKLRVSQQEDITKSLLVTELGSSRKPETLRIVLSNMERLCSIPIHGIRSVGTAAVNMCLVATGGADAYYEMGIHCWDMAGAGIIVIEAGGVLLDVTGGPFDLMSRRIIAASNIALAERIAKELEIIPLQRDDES
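CHO-M1, 2000 cells/well, cultured 16–30 h; cpd up to 46 uM; carbachol (50 uM solution, stimulation buffer w/ 50 mM LiCl, pH 7.4), 30 min 37C; IP-One TR-FRET, 10 min RT; Ex 320/Em 665, 620; Hill-fit AC50.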
ALDH1A1 inh = qHTS Assay for Inhibitors of Aldehyde Dehydrogenase 1 (ALDH1A1) | AID 1030, 2008 | hit rate 7.3% among 220,000 | Purified ALDH1A1, NADH fluorescence, propionaldehyde substrate | Potency, µM (doses to about 75.3 µM), actives largely listed as inhibitors | Aldehyde dehydrogenase 1A1 (Homo sapiens), P00352; active = well fitted inhibition curve with a large enough effect, not every such curve was filed as active; inconclusive = small, poorly fitted or top-dose-only effect, or another doubt; inactive = no such curve, though single readings can be large or run the other way
HTT ATP protect = qHTS Multiplex Assay to Identify Dual Action Probes in a Cell Model of Huntington: Cytoprotection (ATP) | AID 1471, 2008 | hit rate 0.14% among 230,000 | PC12 HTT-Q103 induced, cytoprotection, ATP luminescence, 40 h | Potency, µM (series often up to 56.4 µM), most hits filed as activators; also: nearly all actives have a fitted effect of over 45% in size
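Stable PC12 Q103-GFP cells in serum-supplemented, phenol red-free DMEM; induction by tebufenozide at 100 nM final; compound dose series; cell viability quantified luminescently from ATP.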
HPGD block = qHTS Assay for Inhibitors of HPGD (15-Hydroxyprostaglandin Dehydrogenase). 15-hydroxyprostaglandin dehydrogenase [NAD(+)] (Homo sapiens), P15428. purified HPGD, NADH fluorescence kinetic, PGE2 substrate. Potency, µM, usual class: inhibitors. hit rate 4.3% among 150,000. AID 894, 2007; active = well fitted inhibition curve with a large enough effect, not every such curve was filed as active; inconclusive = small, poorly fitted or top-dose-only effect, or another doubt; inactive = no such curve, though single readings can be large or run the other way
Target sequence (P15428 whole entry, looked up): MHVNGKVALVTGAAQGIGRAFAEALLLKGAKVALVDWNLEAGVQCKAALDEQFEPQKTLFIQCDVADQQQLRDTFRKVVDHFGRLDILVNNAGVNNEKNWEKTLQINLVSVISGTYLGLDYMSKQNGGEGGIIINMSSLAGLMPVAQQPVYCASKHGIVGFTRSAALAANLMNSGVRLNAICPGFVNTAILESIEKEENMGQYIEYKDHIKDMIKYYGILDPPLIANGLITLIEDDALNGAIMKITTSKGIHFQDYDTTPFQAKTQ
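NADH formation kinetics: reaction with 30 uM PGE2 and 1 mM NAD+ (final), 20 nM enzyme, Tris-HCl pH 8 with Tween 20, after 15 min compound preincubation at room temperature. Fluorescence change, last versus first of five reads.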
HttQ103 aggreg = qHTS Multiplex Assay to Identify Dual Action Probes in a Cell Model of Huntington: Aggregate Formation (GFP); PC12 HttQ103-GFP aggregates, Acumen cytometry, 40 h; Potency, µM (series often up to 46.1 µM), most hits filed as inhibitors; hit rate 1.1% among 220,000; AID 1688, 2009; also: nearly all actives have a fitted effect of over 60% in size
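PC12 cells with ecdysone-inducible HTT exon1 Q103-GFP, induced by 100 nM tebufenozide, given compounds in a concentration series. GFP aggregates (1–25 um, 6 SD above background) counted in lysates by laser-scanning cytometry, 488 nm excitation.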
IMPase Li inh = qHTS Assay for Identifying the Cell-Membrane Permeable IMPase Inhibitors: Potentiation with Lithium. CHO-M1 cells, IP1 TR-FRET (IP-One), carbachol + lithium. hit rate 0.35% among 210,000. Potency, µM (series often up to 59.4 µM), hits mostly inhibitors;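 also: IP1 builds up when IMPase is blocked and the TR-FRET signal falls; nearly all actives have a fitted effect of over 50% in size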
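Lithium-sensitised IP1 accumulation assay; M1-expressing CHO cells treated 30 min at 37C with compound. Competitive antibody detection by time-resolved FRET followed a 10 min room-temperature lysis step.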
Of the large screens only hits and unclear results are named; the others gave an inactive call; ! = a repeat was not active. Unless noted, calls follow the shape of the dose curve; as a rule, active = well fitted curve in the direction sought with a large enough effect; inconclusive = small, poorly fitted or top-dose-only effect, or another doubt; inactive = no such curve, though single readings can be large; an effect the other way counts as inactive or inconclusive.

CO/N=C(/C(=O)N[C@@H]1C(=O)N2C(C(=O)O)=C(C[n+]3ccc(N)n3CCO)CS[C@H]12)c1csc(N)n1	none (no result: IMPase cell inh, ALDH1A1 inh, HPGD block, IMPase Li inh)
CCOC(=O)C1CCN(c2ccc([N+](=O)[O-])c(C(C)=O)c2)CC1	ALDH1A1 inh inconclusive (no result: IMPase cell inh, HPGD block)
Cc1nc2cnc(Oc3ccccc3)nc2n(-c2ccccc2)c1=O	ALDH1A1 inh 22.4µM (no result: IMPase cell inh, HttQ103 aggreg)
O=C(CCC(=O)Nc1nnc(C2CCCCC2)s1)NCc1cccs1	IMPase Li inh 14.1µM
COc1ccc(CCNC(=O)COc2ccc(S(=O)(=O)N3CCCC3)cc2)cc1	ALDH1A1 inh 10µM (no result: IMPase cell inh, HPGD block)
CC/C=C\C/C=C\C/C=C\CCCCCCCC(=O)O	ALDH1A1 inh 10µM!, HTT ATP protect inconclusive
Cc1cccc(NC(=O)CSc2nc3nc4c(cc3c(=O)n2-c2ccccc2)CCCC4)c1	ALDH1A1 inh inconclusive
Cc1ccc(-c2ccc(CCC(=O)O)n2-c2ccc(C(C)C)cc2)cc1	none (no result: ALDH1A1 inh, HTT ATP protect, HPGD block, HttQ103 aggreg, IMPase Li inh)
CCN(CC)c1ccc(NC(=S)Nc2ccc(F)cc2)cc1	ALDH1A1 inh 11µM, HttQ103 aggreg inconclusive (no result: IMPase cell inh, HPGD block)
Cc1ccc(NCCC(=O)c2cccs2)cc1Cl	ALDH1A1 inh 2.5µM
O=C(CN1CCSCC1)N1CCc2[nH]c3ccc(Br)cc3c2C1	ALDH1A1 inh 15µM
O=C(Cc1ccccc1Cl)Nc1nc2ccccc2[nH]1	ALDH1A1 inh 25µM (no result: IMPase cell inh, HPGD block, IMPase Li inh)
CC(C)(C)n1nnnc1CN(Cc1ccc(F)cc1)Cc1ccco1	ALDH1A1 inh 14.1µM
Cc1cc(=O)[nH]c(SCC(=O)Nc2ccccc2[N+](=O)[O-])n1	none (no result: IMPase cell inh, ALDH1A1 inh, HPGD block, IMPase Li inh)
NC(=O)c1ccc[n+](CC(=O)OCCC23CC4CC(CC(C4)C2)C3)c1	ALDH1A1 inh 25.1µM, HTT ATP protect inconclusive
Cc1nn(-c2ccccc2)c2c1C(c1ccc([N+](=O)[O-])cc1)N1C(=N2)C(=O)Nc2ccccc21 (configuration not stated)	HttQ103 aggreg 12.6µM
C#CCCCO/N=C1/C[C@@H](O)[C@@H](O)[C@@H]2[C@@H]3C(=O)N([C@@H](C)c4ccccc4)C(=O)[C@H]3CC[C@H]12	none (no result: IMPase cell inh, HPGD block, HttQ103 aggreg, IMPase Li inh)
COc1cccc(NC(=O)Cc2ccccc2)c1	none
O=C(CSc1nnnn1C1CCCC1)Nc1ccc(F)cc1	ALDH1A1 inh inconclusive
COc1cc(C(=O)NC(=S)Nc2ccc([N+](=O)[O-])cc2)cc(OC)c1OC	ALDH1A1 inh inconclusive (no result: IMPase cell inh)
COC(=O)C1=C(C(=O)OC)[C@@H]2N(C)c3ccc(OC)cc3[C@@]23C[C@@H](C(=O)OC)N(S(=O)(=O)c2cccs2)C3=N1	none (no result: IMPase cell inh, HttQ103 aggreg)
O=C1NCCCCC1NC1CC(=O)N(c2ccccc2)C1=O (configuration not stated)	none
Clc1ccc(Cl)c(-c2nn3c(Cn4cnc5ccccc54)nnc3s2)c1	none (no result: IMPase cell inh, ALDH1A1 inh, HPGD block, HttQ103 aggreg, IMPase Li inh)
COC(C1CCCCC1)C(C)C(OCc1cccc(Br)c1)C(C)CO (configuration not stated)	none (no result: IMPase cell inh, HPGD block, HttQ103 aggreg, IMPase Li inh)
O=C1C2=C(S[C@@H]3O[C@H](CO)[C@@H](O)[C@H](O)[C@H]3O2)C(=O)c2ccccc21	ALDH1A1 inh 1.4µM, HPGD block inconclusive (no result: IMPase cell inh, HttQ103 aggreg)
COC(=O)c1ccc(-c2noc(CN(C)CCC3CCCCO3)n2)cc1 (configuration not stated)	ALDH1A1 inh 8.9µM (no result: IMPase cell inh, HPGD block)
CN(CCO)c1ccc([N+](=O)[O-])cc1C(=O)O	ALDH1A1 inh 22µM
CCOC(=O)c1ccc(N2C(=O)CC(SCC(=O)Nc3ccc(S(N)(=O)=O)cc3)C2=O)cc1 (configuration not stated)	ALDH1A1 inh 1.58µM (no result: IMPase cell inh, HPGD block)
C[C@H](CCC(=O)O)[C@H]1CC[C@]2(C)[C@@H]3C(=O)C[C@H]4C(C)(C)[C@@H](O)CC[C@]4(C)[C@H]3C(=O)C[C@@]12C	none (no result: IMPase cell inh, HttQ103 aggreg)
O=[N+]([O-])c1ccc2ncccc2c1CCc1c([N+](=O)[O-])ccc2ncccc12	none (no result: IMPase cell inh, HttQ103 aggreg)
N#Cc1ccc(CSCC(=O)NN=C2CCCC2)cc1	ALDH1A1 inh inconclusive (no result: IMPase cell inh, HPGD block)
COc1ccc(NC(=O)c2c(NC(=O)CCC(=O)O)sc(-c3ccccc3)c2C)cc1	ALDH1A1 inh 8.91µM (no result: IMPase cell inh, HPGD block)
COC(=O)C1=C(C(=O)OC)[C@@H]2Nc3ccccc3[C@@]23C[C@@H](C(=O)OC)N(S(=O)(=O)c2ccc(C)cc2)C3=N1	none (no result: IMPase cell inh, HttQ103 aggreg)

Source: PubChem BioAssay (National Center for Advancing Translational Sciences (NCATS))
